Source: PubChem (several laboratories)
Only some compounds are listed: those with a hit (about 3.3% of all), similar ones and a draw of the others.
TPT1 inh: Candida albicans TPT1 enzyme inhibitors, primary screen, biochemical, fluorescence polarization; recombinant caTPT1, FP RNA substrate dephosphorylation; 0.81% of 300,000 active; tRNA 2'-phosphotransferase TPT1 (Candida albicans SC5314); inhibition, % at 5 µM;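 active means inhibition above the mean of all tested compounds plus 3 SD, set per screening campaign, cut at about 24% in these data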
Rpn11 block: Rpn11 (PSMD14) deubiquitinase inhibitors, primary screen, biochemical, fluorescence polarization, uHTS; 26S proteasome non-ATPase regulatory subunit 14 (Homo sapiens), O00487; human 26S proteasome, Ub4-pepOG fluorescence polarization; 20S core pre-blocked with epoxomicin; inhibition, % at 20 µM; 0.59% of 360,000 active; AID 588493, 2011;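 active means inhibition at 20 µM, scaled to each plate's controls, above about 33%, limit read from the data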
HNF4A DNA FP: change in binding of human HNF4A to DNA, primary screen, biochemical, fluorescence polarization, FITC-DNA | AID 1224865, 2016 | 0.3% of 360,000 active | 1 h | Hepatocyte nuclear factor 4-alpha (Homo sapiens), P41235 | activity change, % at 10 µM; in the data active means activity change above about 30%, passing the limit was not always enough
CTSL1 counter: Fasciola hepatica cathepsin L1 inhibitors, primary screen, counter-screen for PFM18AAP inhibitor project, biochemical, QFRET, fluorogenic peptide substrate | recombinant F. hepatica cathepsin L1, Z-Leu-Arg-MCA fluorescence | inhibition, % at 5.96 µM | 0.49% of 300,000 active | AID 1906, 2009;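 active means inhibition above the mean of all tested compounds plus 3 SD, set per screening campaign, cut at about 17% in these data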
PHOSPHO1 block: PubChem AID 1565; Phosphoethanolamine/phosphocholine phosphatase (Homo sapiens), Q8TCT1; recombinant PHOSPHO1, absorbance phosphatase assay; inhibition, % at 13.3 µM; 1.1% of 290,000 active; in the data active means inhibition above about 60%
Target sequence (Q8TCT1 whole entry, looked up): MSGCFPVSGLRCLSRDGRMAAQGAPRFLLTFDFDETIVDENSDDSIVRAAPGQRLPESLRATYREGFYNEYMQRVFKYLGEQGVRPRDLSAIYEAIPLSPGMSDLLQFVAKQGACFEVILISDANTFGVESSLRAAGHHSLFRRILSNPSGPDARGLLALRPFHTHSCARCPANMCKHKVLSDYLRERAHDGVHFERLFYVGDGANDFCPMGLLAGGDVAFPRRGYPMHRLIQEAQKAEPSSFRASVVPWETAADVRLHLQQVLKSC
NRP1-CendR mod: modulators of CendR peptide binding to NRP-1, primary screen, biochemical, fluorescence polarization, uHTS; Neuropilin-1 (Homo sapiens), O14786; FAM-RPARPAR peptide binding to NRP-1; inhibition, % at 25 µM; 0.85% of 360,000 active; AID 602438, 2012;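 active means inhibition or corrected inhibition above about 18%, plus a signal ratio from 0.5 to 1.5, limit read from the data, passing the limit was not always enough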
TPT1 inh confirm: Candida albicans TPT1 inhibitors, confirmation, biochemical, fluorescence polarization, triplicate | 74% of 2,400 active | shares compounds with TPT1 inh | inhibition, % at 5 µM | recombinant caTPT1, RNase T1 coupled;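 active means inhibition above the primary screen limit, the mean inhibition of all tested compounds plus 3 SD, cut at about 25% in these data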
RNase T1 inh: RNase T1 inhibitors, counter-screen for TPT1 inhibitor project, biochemical, fluorescence polarization | shares compounds with TPT1 inh | RNase T1 cleavage, 1536-well | inhibition, % at 5 µM | 83% of 2,400 active;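 active means inhibition above the solvent-only control well mean plus 3 SD, limit set per screening run, cut at about 23% in these data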;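 further: inhibitors block cleavage so intact labeled substrate keeps polarization high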
Target sequence (P00651 whole entry, looked up): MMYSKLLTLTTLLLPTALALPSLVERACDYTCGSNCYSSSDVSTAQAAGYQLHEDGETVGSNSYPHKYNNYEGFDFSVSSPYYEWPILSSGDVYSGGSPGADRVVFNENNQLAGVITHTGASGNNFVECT
Numbers stand for hits; 0 = inactive; - = no result given; + = active, no number.

SMILES	TPT1 inh	Rpn11 block	HNF4A DNA FP	CTSL1 counter	PHOSPHO1 block	NRP1-CendR mod	TPT1 inh confirm	RNase T1 inh
O=P(c1ccccc1)(c1ccccc1)c1ccc(O)cc1	0	0	0	0	0	0	-	-
O=C(Cn1ncc2c3ccccc3n(Cc3cccc(Cl)c3)c2c1=O)NCC1CCCO1 (centres undefined)	29	-	0	0	0	0	98	94
Cc1ccc(NC(=O)c2ccc(NCCc3ccccc3)c([N+](=O)[O-])c2)cc1F	58.7	-	54.0	0	0	0	107.9	112.8
CCN(CC)c1ccc(/C=N/Nc2nc3ccccc3[nH]2)c(O)c1	34	0	0	0	0	0	0	0
COc1cc(/C=C(\C#N)C(=O)c2c[nH]c3ccccc23)cc(OC)c1O	128	-	84	0	0	0	156	143
O=C(/C=C/c1ccccc1Cl)NCCCn1ccnc1	0	0	0	0	0	0	-	-
Cc1ccc(N/C=C/C(=O)c2sc(-c3ccccc3)nc2C)cc1	38.8	0	0	0	0	0	37.8	46.8
COc1ccc(S(=O)(=O)N2CCOC23CCN(S(=O)(=O)c2ccc(C)cc2)CC3)cc1	0	0	0	0	-	0	-	-
Cc1ccc(C(=O)N/C(=C\c2ccc(-c3ccc([N+](=O)[O-])cc3)o2)C(=O)NC2CCS(=O)(=O)C2)cc1 (centres undefined)	47	-	0	0	0	0	58	71
O=Cc1ccc(-c2c(-c3ccccc3)oc3c2C(OCCCCO)CCC3)o1 (centres undefined)	-	-	0	-	-	0	-	-
COc1ccc2nc(C)cc(NCc3ccc(F)cc3)c2c1	68.6	-	0	0	0	0	81.5	84.9
CC(C)(C)CC(=O)Nc1cc(S(=O)(=O)N2CCCCCC2)ccc1Cl	0	0	0	0	0	0	-	-
O=C(N/N=C\c1ccc([N+](=O)[O-])o1)c1cncc(Br)c1	0	0	0	0	0	0	-	-
C=CCN1C=CC(=C/C=C(/C#N)C(=O)OCC)C=C1	175.8	-	0	0	0	0	186.8	173.3
O=C(Nc1cc(F)cc(F)c1)c1ccc(NCCc2ccccc2)c([N+](=O)[O-])c1	67.5	-	0	0	0	0	92.3	101.6
COc1cccc(CNCC2CCCO2)c1 (centres undefined)	0	0	0	0	0	0	-	-
CCOc1cccc2c1OC(c1cc(OC)c(OC)c(OC)c1)N1N=C(c3ccc(C)o3)CC21 (centres undefined)	114.5	-	0	0	0	0	0	0
COc1cc(/C=N/NC(=O)CCc2c(C)n[nH]c2C)cc(OC)c1OC	0	0	0	0	0	0	-	-
Cc1ccc2nc(/C(C#N)=C/c3ccc(-c4cccc([N+](=O)[O-])c4)o3)[nH]c2c1	76.2	0	0	0	0	0	65.4	74.0
CCOc1ccc(N2C(=O)/C(=C/c3cccs3)N(CC(=O)OC)C2=S)cc1	0	0	0	0	0	0	-	-
CC(C)(C)[C@]1(O)CCN2C[C@H]3c4ccccc4CCc4cccc(c43)[C@@H]2C1	0	0	0	0	0	0	-	-
CCn1c(O)c(/C=N/N=C/c2ccccc2)c2ccc(C3=NNC(=O)CC3)cc21	60.8	-	0	0	0	0	71.9	84.3
CCOCCCNCC(=O)Nc1ccc(S(=O)(=O)NC(C)CC)cc1 (centres undefined)	118.3	0	0	0	0	0	0	0
N#Cc1c(C(F)(F)F)cc(-c2ccco2)nc1SCc1ccccn1	27	-	0	0	0	0	0	23
COc1ccccc1-n1cc([C@@H]2C[C@H]3CN(c4ccccc4)C(=O)[C@]34CCCN24)cn1	60	-	65	0	0	0	47	61
SMILES	TPT1 inh	Rpn11 block	HNF4A DNA FP	CTSL1 counter	PHOSPHO1 block	NRP1-CendR mod	TPT1 inh confirm	RNase T1 inh
CCOC(=O)C1=C(C)NC(C)=C(C(=O)OCC)C1C(=O)OCC(=O)NC(C)C	0	0	0	0	0	0	-	-
O=C(N/N=C/c1c(O)n(-c2ccc(Cl)cn2)c(=O)c2ccccc12)c1ccncc1	130.2	-	71.8	0	0	0	153.8	142.8
CCOC(=O)C(NC(=O)Nc1ccc(Cl)cn1)(Oc1ccc(F)cc1)C(F)(F)F (centres undefined)	0	0	0	0	0	0	-	-
C[C@H](CO)N1C[C@H](C)[C@@H](CN(C)C(=O)Nc2ccc3c(c2)OCO3)Oc2ccc(NS(=O)(=O)c3cn(C)cn3)cc2C1=O	-	0	0	-	-	0	-	-
CCc1ccc(CN(Cc2cccnc2)C(=O)/C=C/c2ccc(OC)cc2)cc1	39.2	-	60.3	0	0	0	88.6	102.2
COc1ccc(N/C=C\C(=O)c2ccc(Br)cc2)cc1OC	33.6	-	0	0	0	0	50.0	60.0
OCC[n+]1ccc(/C=C/c2c[nH]c3ccccc23)cc1	57.2	-	0	0	0	0	59.3	64.7
COCCn1nnnc1C(c1ccccc1OC)N1CCN(C(=O)c2ccco2)CC1 (centres undefined)	0	0	0	0	0	0	-	-
Cc1cc2c(cc1C)C(c1cccc([N+](=O)[O-])c1)CC(=O)N2 (centres undefined)	53	0	0	0	0	0	0	32
COc1ccc(N/C=C\C(=O)c2ccc3c(c2)OCO3)cc1	0	0	0	0	0	0	-	-
Nc1nc(-c2ccccc2)c(-c2ccc([N+](=O)[O-])cc2)s1	40	0	0	0	0	0	51	69
COc1ccc(N=Cc2c(O)ccc3ccccc23)cc1	111.5	-	72.1	0	0	0	90.2	110.4
CCCCCCCCN1C(=O)[C@H](CC(=O)NCCC(C)C)C[C@@]2(C(=O)OCC)CCC=C12	-	-	0	-	-	0	-	-
O=c1c(/C=C(\O)c2ccc(F)cc2)nc2ccccc2n1-c1ccccc1	62	-	0	0	0	0	79	75
CC1=NN(c2ccccc2)C(=O)C1C=Nc1ccc(N(C)C)cc1 (centres undefined)	42	0	0	0	0	0	67	77
Oc1[nH]c2ccccc2c1/C=N/c1nccs1	36	0	0	0	0	0	35	45
N#Cc1ccccc1OCCCN1CCC(Cc2ccccc2)CC1	0	0	0	0	-	0	-	-
Cc1ccc(S(=O)(=O)N2CCOCC2)cc1NC(=O)CSc1nnnn1C1CC1	-	0	0	-	-	0	-	-
